These results are taken from PubChem BioAssay (EPA / NIEHS).

Molecules are shown by their SMILES. “And” between values parts separate entries of the source, which are not always exact repeats. Identical values can stand only once. Records with an inconclusive call do not appear. The source made the active and inactive calls. Rule for the calls, unless noted: active = hit-call score of the fitted dose curve at least 0.9, where 1 is the maximum; inconclusive = response in the unintended direction; inactive = score below 0.9.

Chain of Nucleoli Translocation, AR (gene 367) (P10275 whole entry, looked up, the tested form may be a part): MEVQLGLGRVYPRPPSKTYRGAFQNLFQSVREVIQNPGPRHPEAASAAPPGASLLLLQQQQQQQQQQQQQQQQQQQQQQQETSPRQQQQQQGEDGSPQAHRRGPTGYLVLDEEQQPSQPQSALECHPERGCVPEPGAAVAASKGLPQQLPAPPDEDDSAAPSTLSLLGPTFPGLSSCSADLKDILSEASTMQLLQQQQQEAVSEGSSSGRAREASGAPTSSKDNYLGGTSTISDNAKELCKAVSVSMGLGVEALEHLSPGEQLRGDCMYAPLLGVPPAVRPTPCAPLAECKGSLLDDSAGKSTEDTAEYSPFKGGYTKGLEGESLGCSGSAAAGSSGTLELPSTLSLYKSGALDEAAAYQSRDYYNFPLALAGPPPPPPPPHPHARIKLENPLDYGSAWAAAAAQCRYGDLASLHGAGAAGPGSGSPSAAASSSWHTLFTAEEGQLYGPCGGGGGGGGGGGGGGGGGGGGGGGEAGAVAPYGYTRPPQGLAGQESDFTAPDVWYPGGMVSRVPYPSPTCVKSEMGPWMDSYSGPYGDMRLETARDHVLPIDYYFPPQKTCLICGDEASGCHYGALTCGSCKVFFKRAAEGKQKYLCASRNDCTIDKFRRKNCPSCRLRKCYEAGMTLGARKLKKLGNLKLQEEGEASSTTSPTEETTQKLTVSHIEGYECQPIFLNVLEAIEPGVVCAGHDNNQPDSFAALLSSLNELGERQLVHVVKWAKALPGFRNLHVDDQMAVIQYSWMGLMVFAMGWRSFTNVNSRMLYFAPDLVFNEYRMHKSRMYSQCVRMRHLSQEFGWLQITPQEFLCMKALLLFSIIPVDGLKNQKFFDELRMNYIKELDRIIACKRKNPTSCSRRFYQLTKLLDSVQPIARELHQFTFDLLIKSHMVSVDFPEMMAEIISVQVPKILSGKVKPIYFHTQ
Chain of THRB (gene 7068) (P10828 whole entry, looked up, the tested form may be a part): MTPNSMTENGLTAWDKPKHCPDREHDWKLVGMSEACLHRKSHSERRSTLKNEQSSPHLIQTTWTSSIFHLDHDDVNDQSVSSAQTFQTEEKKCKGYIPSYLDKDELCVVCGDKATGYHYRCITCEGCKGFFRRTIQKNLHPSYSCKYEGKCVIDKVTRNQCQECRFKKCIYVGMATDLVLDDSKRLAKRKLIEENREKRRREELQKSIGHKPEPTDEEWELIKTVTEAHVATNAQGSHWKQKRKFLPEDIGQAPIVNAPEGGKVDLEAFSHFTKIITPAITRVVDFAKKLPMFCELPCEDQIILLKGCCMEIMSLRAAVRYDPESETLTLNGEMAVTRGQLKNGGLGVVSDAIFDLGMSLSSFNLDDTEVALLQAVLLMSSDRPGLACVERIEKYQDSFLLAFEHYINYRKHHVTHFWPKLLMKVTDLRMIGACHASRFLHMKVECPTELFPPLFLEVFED
Chain of Retinoic acid receptor RXR-alpha (Homo sapiens) (P19793 whole entry, looked up): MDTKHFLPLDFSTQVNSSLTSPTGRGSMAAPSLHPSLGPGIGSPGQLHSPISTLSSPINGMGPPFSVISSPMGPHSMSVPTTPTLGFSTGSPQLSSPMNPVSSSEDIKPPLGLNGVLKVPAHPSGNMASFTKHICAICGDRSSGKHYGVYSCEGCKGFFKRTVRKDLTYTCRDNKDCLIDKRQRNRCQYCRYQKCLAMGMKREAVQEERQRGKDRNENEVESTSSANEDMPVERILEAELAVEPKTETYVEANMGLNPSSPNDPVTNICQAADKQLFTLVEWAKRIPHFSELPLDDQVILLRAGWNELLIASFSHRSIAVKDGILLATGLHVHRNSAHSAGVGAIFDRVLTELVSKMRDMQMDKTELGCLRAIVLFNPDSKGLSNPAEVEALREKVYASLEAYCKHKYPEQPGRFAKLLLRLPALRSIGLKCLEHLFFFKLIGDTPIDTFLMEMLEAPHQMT

Test system in one test: not listed separately
Kind of test: TOX21_TRB_BLA_Agonist_Followup_viability: Viability Assessment in the Tox21 Thyroid Hormone Receptor beta Agonism Beta-lactamase (BLA) Follow-Up Assay (AID 2283956). The method, boiled down: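 Viability was read as CellTiter-Glo luminescence in the same wells as the TRb-bla agonist read-out. HEK293T GAL4-TRb LBD cells were treated for 18 h (37C, 5% CO2) at 11 concentrations in triplicate. Fits were bidirectional versus DMSO baseline.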
Take `CC(C)(c1ccccc1)c1ccc(O)c(C(C)(C)c2ccccc2)c1`: the call was inactive. As to `C=C(C)C(=O)[O][Sn]([CH2]CCC)([CH2]CCC)[CH2]CCC`, the AC50 was 7.08 µM (active). As for `CC(C)(OO)c1ccccc1`, the call was inactive.

The next test has as its target THRB (gene 7068) (UniProt P10828). Kind of test: TOX21_TRB_COA_Agonist_Followup_ratio: Tox21 Thyroid Hormone Receptor beta Agonism through Coactivator Recruitment Follow-Up Assay, Ratio (AID 2283963; active = hit-call score of the fitted dose curve at least 0.9, where 1 is the maximum; inactive = score below 0.9). The method, boiled down:
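Signal is the 520/495 nm emission ratio (excitation 340 nm), scaled between DMSO-only wells as 0% and T3 wells as 100%. It reflects fluorescein-labeled SRC-2 peptide recruitment to GST-TRβ ligand-binding domain detected via terbium anti-GST antibody.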
Consider `NNC(=S)NN`, for which the outcome was inactive.

For the compound `CC(C)(c1ccccc1)c1ccc(O)c(C(C)(C)c2ccccc2)c1`, the result was inactive. As to `C=C(C)C(=O)[O][Sn]([CH2]CCC)([CH2]CCC)[CH2]CCC`, the result was inactive. Take `CC(C)(OO)c1ccccc1`: the result was inactive.

A further test deals with Retinoic acid receptor RXR-alpha (Homo sapiens) (UniProt P19793). Kind of test: TOX21_TR_RXR_BLA_Agonist_Followup_ratio: Tox21 Thyroid Hormone Receptor beta Retinoid X Receptor alpha (RXRa) Agonism Beta-lactamase (BLA) Follow-Up Assay, Ratio (AID 2283968). Put shortly:
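Agonist mode: compounds given to RXRa-bla HEK293T cells at 11 concentrations, triplicate, 16 h at 37C/5% CO2. Readout is the 460:530 nm blue/green ratio after 2 h substrate loading at room temperature; DMSO baseline, 9-cis retinoic acid control.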
As for `NNC(=S)NN`, the outcome was inactive. Take `C=C(C)C(=O)[O][Sn]([CH2]CCC)([CH2]CCC)[CH2]CCC`: the AC50 is 0.116 µM (active). As to `CC(C)(OO)c1ccccc1`, the outcome was inactive.

Test system in another test: not listed separately
Description: TOX21_TR_RXR_BLA_Agonist_Followup_viability: Viability Assessment in the Tox21 Thyroid Hormone Receptor beta Retinoid X Receptor alpha (RXRa) Agonism Beta-lactamase (BLA) Follow-Up Assay (AID 2283970). Put shortly:
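CellTiter-Glo ATP luciferase read-out of cell viability, multiplexed with the beta-lactamase reporter run. RXRa-bla HEK293T cells in charcoal-stripped serum medium were exposed 16 h at 37C; data fitted both directions relative to DMSO.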
Turning to `NNC(=S)NN`, the call was inactive. On the same count and under the same terms, in the case of `CC(C)(c1ccccc1)c1ccc(O)c(C(C)(C)c2ccccc2)c1` it was “inactive”. For the compound `C=C(C)C(=O)[O][Sn]([CH2]CCC)([CH2]CCC)[CH2]CCC`, the AC50 was 15.1 µM (active). Turning to `CC(C)(OO)c1ccccc1`, the compound was classed as inactive.

A further test has as its system DIO1 (gene 1733). Kind of test: CCTE_GLTED_hDIO1: CCTE's human Deiodinase 1 (DIO1) Inhibition Assay, Great Lakes Toxicology and Ecology Division (GLTED) Lab (AID 2283987).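 Note: isolated human DIO1 enzyme in a cell-free setup rather than cells; enzyme activity read as free iodide liberated from substrate via Sandell-Kolthoff colorimetry.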 The method, boiled down:
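Inhibition of human deiodinase 1 is scored as reduced iodide liberation after a 3 h enzyme–chemical incubation, detected colorimetrically by the Sandell-Kolthoff reaction against DMSO controls.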
For `COP(=S)(OC)Oc1ccc(Sc2ccc(OP(=S)(OC)OC)cc2)cc1`, the AC50 is 1.19 µM (active). The same measure, in the same setting: in the case of `COP(=O)(OC)O/C(=C\Cl)c1cc(Cl)c(Cl)cc1Cl` it was 48.7 µM (active). With `O=C(O)C(F)(F)C(F)(F)C(F)(F)C(F)(F)C(F)(F)C(F)(F)C(F)(F)C(F)(F)C(F)(F)C(F)(F)F`, the AC50 was 157 µM (active) and 18 µM (active). For `CC(C)(c1ccc(OCC2CO2)cc1)c1ccc(OCC2CO2)cc1` (stereo not given), the AC50 was 1.37 µM (active).

Regarding `CCCCCCCCc1ccc(O)cc1`, the AC50 is 57.1 µM (active). Take `O=C1C(Cl)=C(Cl)C(=O)c2ccccc21`: the concentration at half-maximal activity (AC50) was 20 µM (active). Consider `CCC(C)(C)c1ccc(O)c(C(C)(C)CC)c1`, for which the AC50 is 46.1 µM (active). As for `CC(C)(C)CC(C)(C)c1ccc(O)cc1`, the AC50 is 90.7 µM (active).

`C=CC(=O)OCCCCCC(C)C`: the AC50 is 30.8 µM (active).

A further test addresses Nucleoli Translocation, AR (gene 367) (UniProt P10275). Description: UPITT_HCI_U2OS_AR_TIF2_Nucleoli_Antagonist: University of Pittsburgh U2OS Androgen Receptor-Transcriptional Intermediary Factor 2 (AR-TIF2) Antagonism High Content Imaging Assay for Nucleoli Translocation (AID 2283997). Put shortly: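 Compounds are added at 20 uM final concentration in 0.2% DMSO to U2OS cells carrying AR-RFP and TIF2-GFP fusions. Nucleolar AR-RFP fluorescence is then quantified by automated imaging. Antagonism is fitted positively against DHT baseline.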
For `COP(=S)(OC)Oc1ccc(Sc2ccc(OP(=S)(OC)OC)cc2)cc1`, the outcome was inactive. With `O=C1C2(Cl)C3(Cl)C4(Cl)C(Cl)(Cl)C5(Cl)C3(Cl)C1(Cl)C5(Cl)C24Cl` (stereo not given), the AC50 was 13.3 µM (active). `O=[N+]([O-])c1ccc(O)c([N+](=O)[O-])c1`: the compound was classed as inactive. On to `Cl/C=C\C[N+]12CN3CN(CN(C3)C1)C2`, for which the AC50 was 50 µM (active).

On to `c1cc[c]([Hg][c]2ccccc2)cc1`, for which the AC50 was 70.3 µM (active). Same read-out and setting: the same measure for `COP(=O)(OC)O/C(=C\Cl)c1cc(Cl)c(Cl)cc1Cl`: 50 µM (active). `ClC1(Cl)C2(Cl)C3(Cl)C4(Cl)C(Cl)(Cl)C5(Cl)C3(Cl)C1(Cl)C5(Cl)C24Cl` (stereo not given): the outcome was inactive. `C[C@H]1CCCC(=O)CCC/C=C/c2cc(O)cc(O)c2C(=O)O1`: the AC50 is 6.39 µM (active).

For `Clc1ccc(COC(Cn2ccnc2)c2ccc(Cl)cc2Cl)cc1` (stereo not given), the AC50 was 10.1 µM (active). As to `CC(C)(c1ccc(OCC2CO2)cc1)c1ccc(OCC2CO2)cc1` (stereo not given), the AC50 was 50 µM (active). For the compound `Cc1ccccc1C(=O)Nc1cccc(OC(C)C)c1`, the compound was called inactive. Regarding `C[C@H]1O[C@@H](O[C@H]2[C@@H](O)C[C@H](O[C@H]3[C@@H](O)C[C@H](O[C@H]4CC[C@@]5(C)[C@H](CC[C@@H]6[C@@H]5CC[C@]5(C)[C@@H](C7=CC(=O)OC7)CC[C@]65O)C4)O[C@@H]3C)O[C@@H]2C)C[C@H](O)[C@@H]1O`, the half-maximal activity concentration (AC50) is 8.23 µM (active) and 5.95 µM (active).

Regarding `CCOP(=S)(OCC)Oc1nc(Cl)c(Cl)cc1Cl`, the AC50 was 50 µM (active). With `CCSC(C)CC1CC(=O)C(C(CC)=NOC/C=C/Cl)=C(O)C1` (stereo not given), the call was inactive. On the same count and under the same terms, the same measure for `CC(C)c1cccc(C(C)C)c1O`: “inactive”; for `CCC1(c2ccc(N)cc2)CCC(=O)NC1=O` (stereo not given): “inactive”; for `CN(CCCC(=O)c1cccnc1)N=O`: “inactive”.

As for `Cc1ccc2ccccc2c1C`, the outcome was inactive. `C=CCc1ccc(OC)cc1`: the outcome was inactive.

With `CC(=O)[O][Hg][c]1ccccc1`, the AC50 is 0.29 µM (active).

Turning to `COP(=O)(OC)OC`, the result was inactive.

As to `O=c1[nH]c(=O)[nH]c(=O)[nH]1`, the call was inactive.

For the compound `COP(=S)(OC)Oc1cc(Cl)c(Cl)cc1Cl`, the compound was called inactive. Regarding `CC(C)CCCCCCOC(=O)c1ccccc1C(=O)OCCCCCCC(C)C`, the compound was classed as inactive.

As for `CCC(=O)C(CC(C)N(C)C)(c1ccccc1)c1ccccc1` (stereo not given), the compound was called inactive. Take `CC12CC1(C)C(=O)N(c1cc(Cl)cc(Cl)c1)C2=O` (stereo not given): the AC50 is 0.134 µM (active).

For `C=CC(=O)OCCCCCC(C)C`, the call was inactive.

The AC50 is the midpoint of the concentration-response curve, whichever way the signal moves.
